Experimental data as given in PubChem BioAssay AID1259309 (ICCB-Longwood Screening Facility, Harvard Medical School, 2017).
Where “and” joins values, the source holds several entries; their conditions need not be identical. Equal values may be shown once. Hit rate of the full screen: of about 330,000 compounds, about 1,800 (0.55%) were called active. No stated cut-off is given here; in the data, active means growth inhibition above about 68%; inactive means the rest. Only a selection was taken, and actives are over-represented in it overall.

Test: growth inhibition of ugtP-null S. aureus, primary screen, RN4220 ugtP deletion, OD600 (AID 1259309);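 further: plate controls were untreated wells for no effect and antibiotic for full effect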
Conditions: 16 h, active compounds read high

| Compound | growth inhibition |
| --- | --- |
| CC(=NNc1nc(-c2ccc(Cl)cc2)cs1)c1cccs1 | -2.32% (inactive) |
| COc1cccc(C2C3=C(N=c4sc(=Cc5cccc(O)c5)c(=O)n42)c2ccccc2CC3)c1OC (stereo not drawn) | -7.58% (inactive) |
| COc1ccc(C=NNc2nn3cnnc3c3ccccc23)cc1 | 12.2% (inactive) |
| COc1cc(C=NNC(=S)NCCN2CCOCC2)ccc1O | 11.5% (inactive) |
| COc1cc(C=Nn2c(C)nc3ccccc3c2=O)ccc1O | 2.48% (inactive) |
| CC(=NNC(=O)c1nnn(-c2nonc2N)c1-c1cccs1)c1ccc(O)cc1 | -2.71% (inactive) |
| O=c1ccnc(Nc2ccc(Cl)cc2)[nH]1 | -0.107% (inactive) |
| CCOC(=O)C1=C(c2ccc(OC)cc2)C(=O)c2ccccc2C1=O | 98.1% (active) |
| CCN1/C(=C/c2ccc3ccc(C)cc3[n+]2CC)Sc2ccccc21 | 100% (active) |
| C=C[C@]1(C)CC(OC(=O)CSCCN(CC)CC)[C@]2(C)C(C)CC[C@]3(CCC(=O)C32)C(C)C1O (stereo partly drawn) | 99.9% (active) and 100% (active) |
| COc1ccccc1C(=O)Nc1ccccc1C(=O)Nc1ccccc1 | 6.78% (inactive) |
| O=C(NN=Cc1cccnc1)C1CC1(c1ccccc1)c1ccccc1 (stereo not drawn) | 9.47% (inactive) |
| Cc1nc2c(-c3ccccc3)c(C)[nH]n2c(=O)c1Cl | 3.35% (inactive) |
| CC(=O)C(=NNc1ccccc1)Sc1nnc(-c2ccccc2)n1-c1ccccc1 | -0.945% (inactive) |
| CC1COc2ccccc2N1C(=O)c1ccc(F)cc1 (stereo not drawn) | -0.431% (inactive) |
| COc1cc(OC)c(S(=O)(=O)Nc2ccccc2C(=O)O)cc1S(=O)(=O)Nc1ccccc1C(=O)O | 7.58% (inactive) |
| COc1cccc(C=NNc2ncnc(N)c2[N+](=O)[O-])c1OC | -0.174% (inactive) |
| Cc1ccc(OC(=O)c2ccccc2C(=O)OCC(F)(F)C(F)F)cc1 | 14.2% (inactive) |
| CCOC(=O)COc1c(C=NO)cc(Cl)cc1OC | 1.74% (inactive) |
| CCOc1ccc2ccccc2c1C=NNC(=O)CNC(=O)C(c1ccccc1)c1ccccc1 | 22.4% (inactive) |
| O=C(NC1CC(=NO)c2cc3c(cc21)OCO3)C(F)(F)F (stereo not drawn) | 3.72% (inactive) |
| Cc1ccccc1NC(=S)NNC(=O)c1cccc(Br)c1 | 23.5% (inactive) |
| O=C(/C=C/Nc1ccccc1)c1cnc(-c2ccccc2)s1 | -8.21% (inactive) |
| O=C(C(=NO)n1cncn1)c1ccc(Cl)cc1Cl | 18.1% (inactive) |

| Compound | growth inhibition |
| --- | --- |
| Cc1cccc(NC(=S)NN=C(c2ccccc2)C(C)C)c1 | 36.3% (inactive) |
| O=C(CSc1nc2ccccc2c(=O)n1-c1ccc(F)cc1)NC1CC1 | 2.6% (inactive) |
| COc1ccc(C=NNC(=O)CCc2n[nH]c(=O)[nH]c2=O)cc1OC | -0.0548% (inactive) |
| COc1ccc2c(c1OC)CN1CCc3cc4c(cc3C1C2O)OCO4 (stereo not drawn) | 15.5% (inactive) |
| CCOc1ccc(-c2nnc3ccc(SC)nn23)cc1 | 0.868% (inactive) |
| OCCNc1nc(Nc2ccc(Cl)c(Cl)c2)nc2ccccc12 | -40.3% (inactive) |
| CC(C)CNC(=S)NC(=O)c1ccc(Cl)cc1 | 91.1% (active) |
| O=C(COC(=O)C=Cc1ccccc1)Nc1cc(C(F)(F)F)ccc1N1CCOCC1 | -9.22% (inactive) |
| CCc1nc(C)ccc1OCC(=O)N(CC)CC | 2.97% (inactive) |
| CCOc1ccc(-c2cc(C)[n+](CCN(CC)CC)c(-c3ccc(OCC)cc3)c2)cc1 | 97.1% (active) |
| Cn1cncc1C#Cc1c(-c2ccsc2)sc2ccccc12 | 89% (active) |
| C=C(C)C(=O)Nc1cccc(C2=NOC3(C2)CC(C(N)=O)N(C(=O)c2ccccc2)C3)c1 (stereo not drawn) | 0.731% (inactive) |
| NC1=NCC(Cc2ccc(O)cc2)N1CCc1cccc(F)c1 (stereo not drawn) | 4.31% (inactive) and -0.973% (inactive) |
| Clc1cc(-c2ccc(C=Nn3cnnc3)o2)ccc1Br | -3.77% (inactive) |
| O=C(COc1ccccc1)NCC(=O)NN=C/C=C/c1ccccc1 | 2.76% (inactive) |
| CCC(C)N1CCC2(CC1)N=c1c(c3c4c5c(C)c(O)c3c(O)c1=NC(=O)C(C)=CC=CC(C)C(O)C(C)C(O)C(C)C(OC(C)=O)C(C)C(OC)C=CO[C@@](C)(O5)C4=O)N2 (stereo partly drawn) | 99.6% (active) |
| CC(=NNC(=O)c1ccc(F)cc1)c1ccccn1 | -8.87% (inactive) |
| Oc1ccccc1C=NNc1nccnc1Cl | 0.00308% (inactive) |
| CC(=O)CC1c2cc(C(F)(F)F)ccc2S(=O)(=O)N1C1CCCC1 (stereo not drawn) | -1.55% (inactive) |
| Cc1cc(C)n(C(=O)CCNC(=O)c2ccccc2Cl)n1 | -2.2% (inactive) |
| ON=Cc1ccc(OCc2ccccc2)c(Br)c1 | 1.91% (inactive) |
| COc1ccc(C=CC2=CCN(Cc3ccc(OC)cc3)CC2)cc1 | 1.66% (inactive) |
| COc1cccc(C=NNC(=O)c2ccccc2NC(=O)c2ccco2)c1OC | 17.5% (inactive) |
| CCCc1cc(-c2nc(-c3ccc(C)cc3)cs2)ccn1 | 16.9% (inactive) |

| Compound | growth inhibition |
| --- | --- |
| Cc1cc(=O)n2[nH]c(-c3cccc(Cl)c3)cc2n1 | -2.61% (inactive) |
| CCN(CC)CCCSc1nc2ccccc2s1 | 5.71% (inactive) |
| CC(CC(=O)N1CCN(C=O)CC1)=NNC(=O)c1ccc(Cl)cc1 | 3.18% (inactive) |
| COC(=O)c1ccc(C23CC4(C2)C(CN(Cc2cccnc2)C4c2ccccc2)C3c2ccc(Cl)nc2)cc1 (stereo not drawn) | 8.61% (inactive) |
| CCC1CCCCN1C(=O)NC(CCSC)C(=O)OC (stereo not drawn) | 7.53% (inactive) |
| NC(=O)C(=O)NN=Cc1cccc(C(F)(F)F)c1 | 6.69% (inactive) |
| COC(=O)Cc1ccc(OCC(=O)NC2CCCC2)cc1 | 5.86% (inactive) |
| NC(=O)C(=Cc1ccccc1)NC(=O)C=Cc1ccccc1 | -1.58% (inactive) |
| Cc1cc(Nc2ccc(Br)cc2)nc2ccccc12 | 84.1% (active) |
| N#C/C(=C(/O)Cc1cccc2ccccc12)c1nc2ccccc2s1 | 88% (active) |
| CCCC(C#Cc1ccc(N(C)C)cc1)=C1c2ccccc2C(=O)N1c1ccccc1 | 13.2% (inactive) |
| COc1ccc(C(=O)NN=Cc2ccc(OC(=O)c3cccc4ccccc34)c([N+](=O)[O-])c2)cc1 | 96.8% (active) |
| S=C(Nc1ccccc1)Nc1ccc2ccccc2c1 | -7.81% (inactive) |
| COC(=O)C1=C(C(=O)OC)C2N(C)c3ccccc3[C@@]23CC(C(=O)OC)N(C(C)=O)C3=N1 (stereo partly drawn) | 3.76% (inactive) |
| Cc1ccc(OCC(=O)NN=Cc2ccc3c(c2)OCO3)cc1C | -11% (inactive) |
| CCOC(=O)C1(CCOc2ccccc2)CCN(Cc2cc(OC)c(O)cc2Cl)CC1 | 4.94% (inactive) |
| CCCn1c(=O)c(C(=O)Nc2cc(C)ccn2)c(O)c2ccccc21 | 11.7% (inactive) |
| O=c1c2nnn(-c3ccccc3)c2ncn1CC=Cc1ccccc1 | 12.1% (inactive) |
| O=C(NN=Cc1ccc(-c2ccc(Cl)c(Cl)c2)o1)C(=O)N1CCCC1 | -5.08% (inactive) |
| Cc1cc(C(=O)NN=C2CCCC(C)C2)n[nH]1 (stereo not drawn) | 1.57% (inactive) |
| COc1ccc(/C=C\C(=O)Oc2cccc(C=NNC(=O)Cc3ccc(OC)c(OC)c3)c2)cc1 | 28.2% (inactive) |
| COC(=O)C1=C(c2ccc3ccccc3c2)CC2CCC1N2C(=O)NCc1ccc(F)cc1 (stereo not drawn) | 12% (inactive) |
| Cc1ccc(C=NNC(=O)c2ccc(C(=O)NN=Cc3ccc(C)s3)o2)s1 | -0.554% (inactive) |
| Cc1ccc(-c2nnnn2C2CC(=NNC(N)=S)C3OCC2O3)cc1 (stereo not drawn) | 3.57% (inactive) |

| Compound | growth inhibition |
| --- | --- |
| c1ccc2c(C[n+]3csc4ccccc43)cccc2c1 | 95.1% (active) |
| O=C(CNC(=O)c1ccco1)NN=Cc1ccc(O)cc1O | 4.74% (inactive) |
| O=C(NN=Cc1ccc(F)cc1)c1ccc(F)cc1 | 3.85% (inactive) |
| CSCCC(NC(=O)c1ccc(Cl)cc1Cl)C(=O)NNC(=O)c1csc(N2CCOCC2)n1 (stereo not drawn) | 6.67% (inactive) |
| Cc1ccc(OC(=O)c2cc3ccccc3o2)cc1 | 98% (active) |
| N#Cc1nc(-c2ccc(OCc3ccccc3)cc2)oc1NCCCN1CCOCC1 | 85.2% (active) |
| O=C(O)C(c1ccccc1)N1C(=O)/C(=C\c2ccc(-c3cccc(Cl)c3)o2)SC1=S (stereo not drawn) | 95.7% (active) |
| O=S(=O)(C=Cc1ccccc1)N1CCN(c2nc(-c3cccnc3)nc3ccccc23)CC1 | -1.02% (inactive) |
| Cn1ccc(=Nc2ccc(NC(=O)c3ccc(N=c4ccn(C)c5ccc([N+](=O)[O-])cc45)cc3)cc2)cc1 | 99.6% (active) |
| CC(=NNC(=O)c1cc(-c2ccc(Br)s2)[nH]n1)c1ccncc1 | -6.85% (inactive) |
| O=C(CC1CC=CCC(Cc2ccc(F)cc2)C(=O)OCC(Cc2ccccc2)NC1=O)NC(CO)Cc1ccccc1 (stereo not drawn) | 5.86% (inactive) |
| N#CC(=NNc1ccc(Cl)cc1)C(=O)c1ccccc1 | 99.4% (active) |
| O=C(NC(=S)NC1CCCCC1)c1ccc(Cl)cc1 | 82.7% (inactive) |
| Cc1ccccc1NC(=O)CSC(=O)c1ccccc1 | 5.32% (inactive) |
| CS(=O)(=O)c1ccc(CNC(=O)[C@]2(C(F)(F)F)CC(CCc3ccccc3)CCCO2)cc1 (stereo partly drawn) | -0.803% (inactive) |
| O=C1C2N=NN(CC(=O)N3N=C(c4cccc5ccccc45)CC3c3ccccc3)C2C(=O)N1c1ccccc1 (stereo not drawn) | -9.34% (inactive) |
| CCCc1noc2c1C(=NO)CCC2 | 0.229% (inactive) |
| O=C(CCl)N(Cc1cccc([N+](=O)[O-])c1)c1cccc(Cl)c1 | 97.8% (active) |
| Cc1cccc(-n2c(C)cc(C=NNC(=O)c3ccco3)c2C)c1 | -2.71% (inactive) |
| O=C(OCC(=O)c1c[nH]c2ccccc12)c1cccc(O)c1 | -15.2% (inactive) |
| OCCN(Cc1ccccc1)Cc1ccc(Cl)cc1 | -6.5% (inactive) |
